Assay outcomes as filed in PubChem.
JMJD2A Tudor inh = blocks the human JMJD2A Tudor domain; 4.4% of 390,000 active; AID 504339; Potency, µM (doses to about 114 µM), without a hit: at the highest dose activity change, negative = inhibition, most hits filed as inhibitors; O75164; AlphaScreen JMJD2A-Tudor / H3K4me3 peptide binding; also: potency is read from the fitted curve at half-maximal effect; % is scaled to controls: 0 for no effect and ±100 for the full control effect; nearly all actives have a fitted effect of over 50% in size
PLK1 PBD block = blocks phosphopeptide binding to human PLK1 polo-box domain | P53350 | Plk1 PBD binding of FITC phosphopeptide, fluorescence polarization | Potency, µM, for the others: max response, negative = inhibition, hits mostly inhibitors | 2.8% of 360,000 active; also: potency is read from the fitted curve at half-maximal effect; series mostly up to about 57 µM; % is scaled to controls: 0 for no effect and ±100 for the full control effect; nearly all actives have a fitted effect of over 65% in size
G9a block = blocks human histone lysine methyltransferase G9a; G9a H3K9 monomethylation, AlphaScreen, 2 h; Potency, µM (titrated, usually from 102 µM), for inactives: top-dose activity, negative = inhibition, actives largely listed as inhibitors; 8.8% of 350,000 active; AID 504332; also: potency is read from the fitted curve at half-maximal effect; % is scaled to controls: 0 for no effect and ±100 for the full control effect; nearly all actives have a fitted effect of over 75% in size
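Using a bead-based AlphaScreen, monomethylated H3K9 product from 2 h room-temperature reactions (G9a 20 nM, peptide 500 nM, SAM 20 uM) was detected with 0.5 ug/mL rabbit anti-H3K9me1 antibody.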
BAZ2B block = BAZ2B (human) inhibition. AlphaScreen BAZ2B-H3K14Ac peptide displacement. Potency, µM (titrated, usually from 114 µM), without a hit: top-dose activity change, negative = inhibition, most hits filed as inhibitors. 4.4% of 360,000 active; also: potency is read from the fitted curve at half-maximal effect; % is scaled to controls: 0 for no effect and ±100 for the full control effect; nearly all actives have a fitted effect of over 60% in size
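Inhibition is scored as reduced AlphaScreen emission. The BAZ2B/b-H3(5-23)K14Ac complex (50 nM each) in PBS pH 7.4, 0.01% Tween-20 meets compound (up to 110 uM) for 30 min at RT before bead addition.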
PI5P4Ka inh = blocks human PI5P4K alpha kinase activity. PI5P4Kalpha enzyme, ADP-Glo luminescence, 60 min; stronger effect = lower value. P48426. max response, %. 1.2% of 330,000 active; active = max response of -50% or lower; inconclusive = between -30% and -50%; inactive = -30% or higher; also: value at the top dose of about 77 µM; % is scaled to controls: 0 for no effect and ±100 for the full control effect
Target sequence (P48426 whole entry, looked up): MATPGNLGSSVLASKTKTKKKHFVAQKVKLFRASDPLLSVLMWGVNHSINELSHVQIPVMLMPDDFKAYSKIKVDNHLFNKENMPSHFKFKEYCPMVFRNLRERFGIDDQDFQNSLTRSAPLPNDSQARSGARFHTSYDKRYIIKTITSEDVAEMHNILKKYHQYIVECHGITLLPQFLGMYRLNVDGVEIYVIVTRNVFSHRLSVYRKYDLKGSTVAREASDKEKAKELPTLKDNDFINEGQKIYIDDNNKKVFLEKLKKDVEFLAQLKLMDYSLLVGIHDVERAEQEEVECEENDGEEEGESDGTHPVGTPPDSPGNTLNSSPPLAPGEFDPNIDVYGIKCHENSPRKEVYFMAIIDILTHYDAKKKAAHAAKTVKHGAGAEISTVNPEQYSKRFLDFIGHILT
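Compounds were pin-transferred onto PI5P4Kalpha and substrate in HEPES pH 7.4 buffer with EGTA, CHAPS and 5% DMSO. ATP (5 microM final) started the reaction, which ran 60 minutes at room temperature before ADP-Glo detection.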
HP1b chromo inh = HP1-beta chromodomain-methylated histone interaction inhibition | P83916 | AlphaScreen HP1-beta / biotin-H3K9me3 peptide binding | Potency, µM (highest dose often 114 µM), for the others: at the highest dose activity change, negative = inhibition, hits mostly inhibitors | 0.56% of 390,000 active | AID 540317; also: potency is read from the fitted curve at half-maximal effect; nearly all actives have a fitted effect of over 70% in size
Target sequence (P83916 whole entry, looked up): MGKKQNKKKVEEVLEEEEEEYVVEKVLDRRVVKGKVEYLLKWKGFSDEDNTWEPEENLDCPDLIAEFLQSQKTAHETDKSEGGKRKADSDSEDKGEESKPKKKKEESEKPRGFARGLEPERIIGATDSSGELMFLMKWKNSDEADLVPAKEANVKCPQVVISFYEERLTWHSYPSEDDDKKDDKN
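Compound inhibition of the preformed complex between 50 nM HP1-beta and 50 nM biotinylated H3K9me3 peptide was read by AlphaScreen. Buffer was PBS pH 7.4 with 0.01% Tween-20. Incubations ran 30 min at room temperature, with 10 ug/mL donor/acceptor beads.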
* hit, by the source's call; ! = repeats disagree; [ ] = another dose, or the depositor's remark. In the library only some 12% were active in any assay of this set; here they are far more common. Unless noted, calls follow the shape of the dose curve; as a rule, active = well fitted curve in the direction sought with a large enough effect; inconclusive = small, poorly fitted or top-dose-only effect, or another doubt; inactive = no such curve, though single readings can be large; an effect the other way counts as inactive or inconclusive.

`CN1CCN(C(=S)NC(=O)c2cccc([N+](=O)[O-])c2)CC1` gave JMJD2A Tudor inh -16%, PLK1 PBD block -1%, G9a block -12%, BAZ2B block 5%, PI5P4Ka inh 4 and HP1b chromo inh 22%.
`COCCNC(=O)C(c1ccc(F)cc1)N(C(=O)CCC(=O)Nc1ccccn1)c1cccc(C)c1` (stereo unspecified) gave JMJD2A Tudor inh -17%, PLK1 PBD block -6%, G9a block 15%, BAZ2B block -1%, PI5P4Ka inh 10 and HP1b chromo inh inconclusive.
Screening NC(=O)NN=C1CCC(OCc2ccccc2)CC1CC(=O)O (stereo unspecified) returned PLK1 PBD block -5% and PI5P4Ka inh 4.
For CC(=O)N1CCc2nc3sc(C(=O)c4ccc(F)cc4)c(N)c3c(C(F)(F)F)c2C1 the results were JMJD2A Tudor inh inconclusive, G9a block -29%[59 µM], BAZ2B block 50µM* and HP1b chromo inh -6%.
`Cc1c(C(=O)O)sc2nc(SCC(=O)Nc3ccc(S(=O)(=O)NC(C)(C)C)cc3)[nH]c(=O)c12` gave JMJD2A Tudor inh -6%, PLK1 PBD block -2%, G9a block -45%, PI5P4Ka inh -86* and HP1b chromo inh 26%.
`O=C(NCc1ccccc1Cl)C1CCN(S(=O)(=O)c2ccc(N3CCCC3=O)cc2)CC1` gave JMJD2A Tudor inh inconclusive, PLK1 PBD block 12µM*, G9a block 10%, BAZ2B block -7%, PI5P4Ka inh 4 and HP1b chromo inh 7%.
`O=C1NN(c2ccc(Cl)c(Cl)c2)C(=O)/C1=C/c1cccc(OC(=O)c2cccs2)c1` gave G9a block inconclusive and BAZ2B block 50µM*.
`O=[N+]([O-])c1ccc(C[n+]2ccc(Cc3ccccc3)cc2)cc1` gave JMJD2A Tudor inh -8%, PLK1 PBD block -3%, G9a block 13µM*, BAZ2B block -27%, PI5P4Ka inh -1 and HP1b chromo inh 32%.
`O=C(COc1ccccc1F)NC12CC3CC(CC(C3)C1)C2` gave JMJD2A Tudor inh -15%[11.4 µM], PLK1 PBD block 30µM*, G9a block 56%, BAZ2B block 0%, PI5P4Ka inh 0 and HP1b chromo inh 27%.
CCOc1ccc(CC(=O)NC2CC(C)(C)N(C)C(C)(C)C2)cc1OCC was read as JMJD2A Tudor inh 0%, PLK1 PBD block -6%, G9a block -15%[12.7 µM], BAZ2B block 16%, PI5P4Ka inh 1 and HP1b chromo inh 43%.
`COc1ccc(NC(=O)Cn2nc(-c3ccccc3)c3cnc4ccc(C)cc4c32)cc1` gave JMJD2A Tudor inh -18%, G9a block 12%[59 µM], BAZ2B block -5% and HP1b chromo inh 32%.
For NCC[C@H](O)C(=O)N[C@H]1C[C@@H](N)[C@@H](O[C@H]2O[C@@H](CN)[C@@H](O)[C@@H](O)[C@@H]2O)[C@@H](O)[C@@H]1O[C@H]1O[C@@H](CO)[C@@H](O)[C@@H](N)[C@@H]1O the results were G9a block 27%[21.5 µM].
COc1ccc(S(N)(=O)=O)cc1N(C)S(=O)(=O)c1ccccc1 was read as JMJD2A Tudor inh inconclusive, PLK1 PBD block 27µM*, G9a block -30%, BAZ2B block -4%, PI5P4Ka inh -9 and HP1b chromo inh -7%.
`COc1ccc(S(=O)(=O)N2CCCCC2)cc1NC(=O)CCOc1cc(C)ccc1C` gave JMJD2A Tudor inh -2%, PLK1 PBD block 1%, G9a block 17%[2.33 µM], BAZ2B block 3%, PI5P4Ka inh 8 and HP1b chromo inh 40%.
For CC(C)N(c1ccccc1)c1ccc(NC(=S)NCCN(C)C)cc1 the results were JMJD2A Tudor inh -35%, PLK1 PBD block -6%, G9a block 45µM*, BAZ2B block -23%, PI5P4Ka inh 7 and HP1b chromo inh -9%.
O=S(=O)(c1ccc(C(F)(F)F)cc1)N1CCN(c2nc(-c3cccs3)nc3ccccc23)CC1 was read as JMJD2A Tudor inh -12% and HP1b chromo inh 64%.
`O=S(=O)(c1ccccc1)c1nc(-c2cccs2)oc1SCc1ccccc1Cl` gave JMJD2A Tudor inh 9%, G9a block -25%[59 µM], BAZ2B block -10% and HP1b chromo inh 42%.
Screening Cn1cccc1Cc1nnc(SCC(N)=O)n1-c1ccc(F)cc1 returned JMJD2A Tudor inh -13%, PLK1 PBD block -12%, G9a block 89µM*, BAZ2B block -6%, PI5P4Ka inh -2 and HP1b chromo inh 41%.
O=C(NCc1ccco1)c1sc(=S)n2c1[nH]c(=O)c1ccccc12 was read as JMJD2A Tudor inh 50µM*, PLK1 PBD block 27µM*, G9a block 22µM*, BAZ2B block inconclusive and HP1b chromo inh inconclusive.
For Cc1ccc(-c2nn(-c3ccc(F)cc3)cc2C(=O)NCCCN2CCCC2=O)cc1 the results were JMJD2A Tudor inh -5%, PLK1 PBD block -6%, G9a block -16%, BAZ2B block 7%, PI5P4Ka inh 7 and HP1b chromo inh 17%.
N=C(N)c1ccc(N)cc1 was read as JMJD2A Tudor inh -2%, PLK1 PBD block -15%, G9a block 1µM*!, BAZ2B block -1%, PI5P4Ka inh 1 and HP1b chromo inh 53%.
`COc1ccc(S(=O)(=O)N2CCCOC2CNC(=O)C(=O)NCc2ccncc2)cc1` (stereo unspecified) gave JMJD2A Tudor inh -14%, PLK1 PBD block -2%, G9a block 29%, BAZ2B block -4%, PI5P4Ka inh -2 and HP1b chromo inh 9%.
O=C(O)Cc1sc(Nc2cccc3ccccc23)nc1-c1ccc(F)cc1 was read as JMJD2A Tudor inh -12%, PLK1 PBD block -22%, G9a block 45µM*, BAZ2B block -23%, PI5P4Ka inh 1 and HP1b chromo inh 4%.
CCOc1cc(-c2nnc(SCC(=O)NCc3ccccc3)nc2-c2ccc(OC)c(OCC)c2)ccc1OC was read as JMJD2A Tudor inh inconclusive, G9a block 7.9µM*, BAZ2B block 50µM* and HP1b chromo inh 7%.
`COc1ccc(OCCC(=O)Nc2cc3c(cc2C(=O)O)OCCCO3)cc1` gave JMJD2A Tudor inh -14%, PLK1 PBD block -6%, G9a block -32%, BAZ2B block -1%, PI5P4Ka inh -11 and HP1b chromo inh 8%.
`Nc1c(-c2n[nH]c(=S)n2-c2ccc(Cl)cc2Cl)cnn1-c1ccccc1` gave JMJD2A Tudor inh 6%, PLK1 PBD block -3%, G9a block 4.5µM*, BAZ2B block 1%, PI5P4Ka inh -2 and HP1b chromo inh 54%.
Clc1ccc(-c2[nH]ncc2N=Nc2ccccc2)cc1 was read as JMJD2A Tudor inh inconclusive, PLK1 PBD block 5%, G9a block inconclusive, BAZ2B block inconclusive, PI5P4Ka inh 5 and HP1b chromo inh -9%.
`CCN1C(=O)c2ccccc2S(=O)c2ccc(C(=O)N3CCN(c4cc(Cl)ccc4C)CC3)cc21` (stereo unspecified) gave JMJD2A Tudor inh -16%, G9a block 5%[59 µM], BAZ2B block -25% and HP1b chromo inh 22%.
